The whole screen tested about 340,000 compounds, of which about 330 (0.097%) were called active.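 The calls were made as follows: active = mean replicate inhibition of at least 30% and at least 1% of replicates passing that level; inconclusive = only one of the two criteria is met; inactive = neither criterion is met.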 The full list was thinned out, with actives kept by preference.
Test system: Voltage-dependent L-type calcium channel subunit alpha-1D (CaV1.3) ICDI/IQ interaction
Assay: Disruptors of the CACNA1D IQ motif to Ca2+-dependent inactivation inhibitor domain association, primary screening, Förster resonance energy transfer in intact living cells, one concentration (AID 743397);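 also: 0% = median of the neutral control wells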
Details: HEK cells, CFP/YFP FRET ICDI-IQ, plate reader, 10 min; at 12.3 µM; stronger effect = higher value; percent FRET-ratio fall versus neutral wells

Question: How did the inhibition turn out when `Cc1ccc(NC(=O)N2c3ccccc3SC2c2ccco2)c(C)c1` (configuration not stated) was run?
Answer: -10.9% (inactive)

Question: Which inhibition does the source give for `Cc1[nH]nc2c1C(c1ccc(Br)cc1)NC2=O` (configuration not stated) here?
Answer: -4.02% (inactive)

Question: How did the inhibition turn out when `O=S1(=O)c2c(cccc2N2CCCCC2)O[C@H](COCc2ccccc2)CN1C1CC1` was run?
Answer: -6.9% (inactive)

Question: `CCCCC[C@H](C)N1C[C@@H](COCc2ccccc2)Oc2cc(N3CC[C@@H](N(C)C)C3)ccc2S1(=O)=O` was tested. Which inhibition did it give?
Answer: -7.78% (inactive)

Question: How did the inhibition turn out when `CCCN1C(=O)c2[nH]nc(-c3ccccc3)c2C1c1ccccc1` (configuration not stated) was run?
Answer: -3.81% (inactive)

Question: Which inhibition does the source give for `O=c1[nH]c(-c2ccccc2)cn1C1CCN(Cc2ccc(-c3nc4ccc(F)cc4nc3-c3ccccc3)cc2)CC1` here?
Answer: -6% (inactive)

Question: For `CCCCCc1c(-c2ccc(OC)c(OC)c2)ncn1CCc1ccccc1OC`, which inhibition is on record?
Answer: -11% (inactive)

Question: `CCc1c(-c2ccccc2OC)ncn1CCc1ccccc1OC` was tested. Which inhibition did it give?
Answer: -9.61% (inactive)

Question: For `COC(=O)[C@]12C[C@H](CC(=O)NCc3ccc(C)o3)C(=O)N(CCC3=CCCCC3)C1=C[C@H](C(C)(C)C)O[C@@H]2C`, which inhibition is on record?
Answer: -11.3% (inactive)

Question: For `C[C@H]1CN([C@@H](C)CO)C(=O)CCCn2nncc2CO[C@@H]1CN(C)C(=O)Nc1ccc(N2CCN(C)CC2)cc1`, which inhibition is on record?
Answer: -5.58% (inactive)

Question: `COc1ccc(C2CC(c3cccs3)=NN2c2nc(C)c(C(C)=O)s2)cc1OC` (configuration not stated) was tested. Which inhibition did it give?
Answer: 168% (active)

Question: With `O=C(NCc1ccccc1)[C@H]1CCCN1C(=O)[C@H]1CCCN1C(=O)c1cc(F)cc(F)c1` as the compound, how does the inhibition read?
Answer: -8.46% (inactive)

Question: `COC(=O)C1=C(C)N(Cc2ccccc2C(F)(F)F)C(=NCC2CC2)NC1c1cccc(Cl)c1` (configuration not stated) was tested. Which inhibition did it give?
Answer: -11.5% (inactive)

Question: Which inhibition does the source give for `C[C@H](CO)N1C[C@H](C)[C@@H](CN(C)C(=O)Nc2ccccc2F)OCc2cn(nn2)CCCC1=O` here?
Answer: -4.14% (inactive)

Question: Which inhibition does the source give for `CCOC(=O)C1=C(C(=O)OCC)C2N(Cc3ccc(C#N)cc3)c3ccccc3[C@@]23C[C@@H](C(=O)OC)N(S(=O)(=O)c2ccc(F)cc2)C3=N1` (some centres not stated) here?
Answer: -8.5% (inactive)

Question: Which inhibition does the source give for `COc1cccc(CNC(=O)[C@H]2CCCN2C(=O)[C@H]2CCCN2C(=O)c2ccc(F)cc2)c1` here?
Answer: -5.95% (inactive)

Question: How did the inhibition turn out when `CC[C@H](NC(=O)[C@H](Cc1ccccc1)NC(=O)[C@H]1O[C@@H](n2cnc3c(=O)[nH]c(N)nc32)[C@H](O)[C@@H]1O)c1ccccc1` was run?
Answer: -7.74% (inactive)

Question: How did the inhibition turn out when `CC(C)C[C@H](NC(=O)CC1CCCC1)C(=O)N1CCC[C@H]1C(=O)NCc1ccccc1` was run?
Answer: -8.63% (inactive)

Question: Which inhibition does the source give for `O=C(Nc1c(Cl)c(C2CC2)nn1-c1ccccc1)C(Cl)(Cl)Cl` here?
Answer: -4.55% (inactive)

Question: Which inhibition does the source give for `COC(=O)[C@]12C[C@H](CC(=O)NCc3ccccc3)C(=O)N(CCC3=CCCCC3)C1=C[C@H](C(C)(C)C)O[C@@H]2C` here?
Answer: -8.62% (inactive)

Question: Which inhibition does the source give for `CC1(C)OC(=O)C2=C(CC(CCc3ccccc3)OC2c2ccc(Cl)cc2)O1` (configuration not stated) here?
Answer: -9.52% (inactive)

Question: `CN1C(=O)C2CC(O)C(SC3CC4C(=O)N(C)C(=O)C4CC3O)CC2C1=O` (configuration not stated) was tested. Which inhibition did it give?
Answer: -4.52% (inactive)

Question: Which inhibition does the source give for `COC(=O)Cc1nnn2c1[C@H](C)[C@H](c1ccccc1Br)OCC2` here?
Answer: -6.7% (inactive)

Question: `O=C(C(=O)N1CCC(CNS(=O)(=O)Cc2ccccc2)CC1)c1cc2ccccc2o1` was tested. Which inhibition did it give?
Answer: -8.57% (inactive)

Question: `COC(=O)c1c(-c2ccc(OC)cc2)c2c(c3c4ccccc4n(S(=O)(=O)c4ccc(C)cc4)c13)C(=O)N(C)C2` was tested. Which inhibition did it give?
Answer: -10.3% (inactive)

Question: `COc1ccc(SSc2ccc(OC)cc2C(=O)O)c(C(=O)O)c1` was tested. Which inhibition did it give?
Answer: -2.9% (inactive)

Question: `CCCCc1c(-c2ccc(Cl)cc2)ncn1CCc1ccccc1OC` was tested. Which inhibition did it give?
Answer: -10.1% (inactive)

Question: `COC(=O)c1ccc2ccccc2c1OC1OC(CO)C(O)C(O)C1NC(C)=O` (configuration not stated) was tested. Which inhibition did it give?
Answer: -1.34% (inactive)

Question: With `N#Cc1c(N)sc2c1CCN(C(=O)OCc1ccccc1)C2` as the compound, how does the inhibition read?
Answer: -7.05% (inactive)

Question: `CC(C)CNc1cccc2c1S(=O)(=O)N[C@H](C)CO2` was tested. Which inhibition did it give?
Answer: -7.79% (inactive)

Question: How did the inhibition turn out when `COC(=O)[C@H](CC(C)C)NS(=O)(=O)c1c(F)cccc1F` was run?
Answer: -4.96% (inactive)

Question: `CCOC(=O)c1ccc(-c2ccc3ncnc(N(C)Cc4sccc4C)c3c2)o1` was tested. Which inhibition did it give?
Answer: -9.32% (inactive)

Question: For `COc1ccccc1Cc1c(-c2ccc(F)cc2)nc2ccc(C)cn12`, which inhibition is on record?
Answer: -8.77% (inactive)

Question: For `COC(=O)[C@@]12C[C@@H](CC(=O)NCCCCc3ccccc3)C(=O)N(Cc3ccccc3)C1=CCC(C)(C)C2`, which inhibition is on record?
Answer: -17% (inactive)

Question: With `COc1cccc(-c2cc(CNC(=O)[C@@H](Cc3ccccc3)NC(=O)[C@H]3O[C@@H](n4cnc(C(N)=O)n4)[C@H](O)[C@@H]3O)no2)c1` as the compound, how does the inhibition read?
Answer: -2.93% (inactive)

Question: How did the inhibition turn out when `CCCCCCCCN1C(=O)[C@@H](CC(=O)NCCCC)C[C@@]2(C(=O)OC)C1=C[C@H](C(C)(C)C)O[C@@H]2C` was run?
Answer: -9.75% (inactive)

Question: How did the inhibition turn out when `CCOC(=O)c1cccc(NC(=O)C2CCCN(S(=O)(=O)c3cnc[nH]3)C2)c1` (configuration not stated) was run?
Answer: -9.58% (inactive)

Question: `CCCCN(CCCC)CC(O)Cn1c2ccccc2c(=O)c2ccccc21` (configuration not stated) was tested. Which inhibition did it give?
Answer: 107% (active)

Question: For `CC(=O)NC(=S)NNC(=O)c1ccc(Br)cc1`, which inhibition is on record?
Answer: 74.6% (active)

Question: `COCc1cc(N2CCN(C(=O)OC(C)(C)C)C[C@@H]2C)ccc1N1CCN(Cc2ccccc2)[C@H](C)C1` was tested. Which inhibition did it give?
Answer: -8.69% (inactive)

Question: How did the inhibition turn out when `O=C1Nc2ccccc2C1=NN=Cc1ccco1` was run?
Answer: -4.56% (inactive)

Question: Which inhibition does the source give for `COc1ccc(-c2ccc3c(n2)CCCN3S(=O)(=O)c2ccc(C)cc2)cc1` here?
Answer: -4.73% (inactive)

Question: With `COC(=O)C1=C(C)N(Cc2ccc(C(F)(F)F)cc2)C(=NCc2ccccc2)NC1c1ccccc1C(F)(F)F` (configuration not stated) as the compound, how does the inhibition read?
Answer: -9.62% (inactive)

Question: `C=CCN1C(=O)N(Cc2ccccc2)c2ccccc2S1(=O)=O` was tested. Which inhibition did it give?
Answer: -4.73% (inactive)

Question: Which inhibition does the source give for `COC(=O)C(C(=O)OC)c1ccccc1NS(=O)(=O)c1cccc2ccccc12` here?
Answer: -10.7% (inactive)

Question: Which inhibition does the source give for `CC(=O)C1=C(C)N(Cc2ccc(Cl)cc2)C(=S)NC1c1ccc(F)cc1` (configuration not stated) here?
Answer: -2.53% (inactive)

Question: `Cn1c(=O)[nH]c(=O)c2c1nc(N1CCN(CCO)CC1)n2CCSc1nc2ccccc2s1` was tested. Which inhibition did it give?
Answer: -4.96% (inactive)

Question: For `CC(=O)N1C[C@@H](CO)[C@@H](N(C)C(=O)C(C)(C)C)C[C@H]1c1ccccc1Br`, which inhibition is on record?
Answer: -3.95% (inactive)

Question: `CC(C)CNc1cccc2c1S(=O)(=O)N[C@H](CC(C)C)CO2` was tested. Which inhibition did it give?
Answer: -5.08% (inactive)

Question: For `C=CC[C@]12C[C@@]3(O[C@H](c4ccc(C(F)(F)F)cc4)N=C3C[C@H](c3ccc(OC)cc3)[C@H]1C)N(C1CCN(Cc3ccccc3)CC1)C2=O`, which inhibition is on record?
Answer: -3.62% (inactive)

Question: With `CCOCCCNc1c(CC)c(C)c(C#N)c2nc3ccccc3n12` as the compound, how does the inhibition read?
Answer: 61% (active)

Question: How did the inhibition turn out when `COc1cccc(NC(=O)N(C)C[C@@H]2OCc3cn(nn3)CCCC(=O)N([C@@H](C)CO)C[C@H]2C)c1` was run?
Answer: -4.88% (inactive)

Question: With `Brc1ccc(COCCc2cn(Cc3ccccc3)c3ccccc23)cc1` as the compound, how does the inhibition read?
Answer: -2.59% (inactive)

Question: `O=C(Nc1ccc(C(F)(F)F)cc1)c1cccc(-n2cnnn2)c1` was tested. Which inhibition did it give?
Answer: -5.18% (inactive)

Question: Which inhibition does the source give for `CC(C)(C)C(c1nc2ccccc2[nH]1)n1c(Cc2csc3ccccc23)nc2ccccc21` (configuration not stated) here?
Answer: -10% (inactive)

Question: How did the inhibition turn out when `C[C@H](O)[C@@H]1CN2CCc3ccc(-c4ccc5c(c4)OCO5)cc3[C@@H]2C[C@@H]1N(C)C(=O)C1CCCCC1` was run?
Answer: -2.76% (inactive)

Question: For `CCN(CC)CCOCCOc1ccc(Cl)c2ccccc12`, which inhibition is on record?
Answer: -5.65% (inactive)

Question: How did the inhibition turn out when `Cc1cc2c(nc1C)CCCN2C` was run?
Answer: -4.25% (inactive)

Question: Which inhibition does the source give for `Cc1cccc(/C(N)=N/OC(=O)c2ccccc2Cl)c1` here?
Answer: 1.19% (inactive)

Question: How did the inhibition turn out when `CSc1ccc(Oc2cccc3c2S(=O)(=O)N([C@H](C)c2ccccc2)C[C@@H](COCc2ccccc2)O3)cc1C` was run?
Answer: -9.54% (inactive)

Question: `Cc1cc(OC(=O)c2ccccc2Cl)ccc1N1C(=O)CCC1=O` was tested. Which inhibition did it give?
Answer: 66.2% (active)

Question: How did the inhibition turn out when `COC(=O)C1=C(C)NC(=S)NC1c1ccc(OC)cc1` (configuration not stated) was run?
Answer: -4.39% (inactive)

Question: How did the inhibition turn out when `c1ccc(-c2ccc(OCCN3CCOCC3)cc2)cc1` was run?
Answer: -9.07% (inactive)

Question: Which inhibition does the source give for `COc1ccc(C2C3=C(CCCC3=O)N(CC(=O)O)C3=C2C(=O)CCC3)cc1` here?
Answer: 111% (active)

Question: With `CN(C)CCOCCOc1ccc(Cl)c2ccccc12` as the compound, how does the inhibition read?
Answer: 62.4% (active)

Question: How did the inhibition turn out when `Nc1nc2c(ncn2[C@@H]2O[C@H](C(=O)N[C@@H](Cc3ccccc3)C(=O)NCc3ccccc3)[C@@H](O)[C@H]2O)c(=O)[nH]1` was run?
Answer: -5.12% (inactive)

Question: For `Clc1cccc2c1C1CC2CCN1Cc1ccccc1` (configuration not stated), which inhibition is on record?
Answer: -3.78% (inactive)
